Compound activity from PubChem.
FLuc modulator – inhibits or activates purified firefly luciferase, miR-21 counter-screen; purified FLuc, Km substrates, luminescence inhibition; P08659; 360,000 tested, 6.9% active; Potency, µM (doses to about 57.5 µM), for the others: at the highest dose activity change, negative = inhibition, hits mostly inhibitors;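 also: plate controls were vehicle for no effect and reference inhibitor for full effect; nearly all actives have a fitted effect of over 55% in size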
Target sequence (P08659 whole entry, looked up): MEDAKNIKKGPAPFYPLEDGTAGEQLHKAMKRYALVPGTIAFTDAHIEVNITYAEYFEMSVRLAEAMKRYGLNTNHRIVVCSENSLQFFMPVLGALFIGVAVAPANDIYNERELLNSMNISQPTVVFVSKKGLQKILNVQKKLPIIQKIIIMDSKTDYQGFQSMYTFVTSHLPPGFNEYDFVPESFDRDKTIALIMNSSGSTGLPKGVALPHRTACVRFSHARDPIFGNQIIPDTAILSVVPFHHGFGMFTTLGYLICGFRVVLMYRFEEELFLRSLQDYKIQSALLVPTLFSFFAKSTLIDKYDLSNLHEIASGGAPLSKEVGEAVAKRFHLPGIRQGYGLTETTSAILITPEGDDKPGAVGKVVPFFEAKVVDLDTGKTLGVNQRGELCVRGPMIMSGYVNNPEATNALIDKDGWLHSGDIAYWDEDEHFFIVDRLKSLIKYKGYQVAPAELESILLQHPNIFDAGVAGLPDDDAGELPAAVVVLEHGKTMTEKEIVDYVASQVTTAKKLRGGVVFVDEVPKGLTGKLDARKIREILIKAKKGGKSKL
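Biochemical qHTS of compounds, final roughly 60 µM downward over six points, against 10 nM purified firefly luciferase using Km concentrations of substrates (10 uM D-luciferin, 10 uM ATP) in Tris acetate pH 7.5 buffer; luminescence output.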
NPC1 promoter act – activators of NPC1 promoter | 320,000 tested, 2.4% active | Huh7 NPC1 promoter luciferase reporter, 24 h | Potency, µM (titrated, usually from 9.22 µM), for inactives: at the top dose activation, hits mostly activators; also: % of control where 0% means no effect; nearly all actives have a fitted effect of over 60% in size
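Readout is luciferase luminescence, reflecting NPC1 promoter activation in stably transfected Huh7 cells after 24 h compound exposure at 37 °C in reduced-serum medium with 10% FBS.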
ELG1 DNA repair – blocks ELG1-dependent DNA repair in HEK293T cells. AID 504467. HEK293T ELG1-luciferase reporter, luminescence, 16 h; DNA damage induced by 5-fluorouridine. Potency, µM (highest dose often 46.1 µM), for the others: top-dose activity change, negative = inhibition, usual class: inhibitors. 330,000 tested, 2.3% active; also: % is scaled to controls: 0 for no effect and ±100 for the full control effect; nearly all actives have a fitted effect of over 55% in size
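Step one: seed 2,000 cells per well. Step two: pin-transfer compound or DMSO alongside 5-fluorouridine. Step three: incubate 16 hr, 37 °C, 5% CO2. Step four: add ONE-Glo, wait 30 min, read luminescence.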
Rab9 promoter act – activates the Rab9 promoter. Huh7 Rab9 promoter-luciferase reporter, luminescence, 24 h. Potency, µM (doses to about 9.22 µM), without a hit: top-dose activation, negative = inhibition, most hits filed as activators. 320,000 tested, 2.8% active. AID 485297; also: % of control where 0% means no effect; nearly all actives have a fitted effect of over 60% in size
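Rab9 promoter-driven luciferase in stably transfected Huh7 cells; 1500 cells/well rested 2 h, exposed to compound in DMSO for 24 h at 37 °C, 5% CO2. Luminescence read 10 min after adding luciferase reagent at ambient temperature.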
SMN2 splice up – increases expression of the SMN2 splice variant. HEK293 SMN2-luciferase splicing reporter, luminescence, 30-36 h. Potency, µM (series often up to 46.1 µM), for the others: at the highest dose activity change, positive = activation, usual class: activators. 210,000 tested, 2.8% active. AID 1458; also: % of control where 0% means no effect; nearly all actives have a fitted effect of over 55% in size
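qHTS luciferase splicing reporter: luminescence rises when SMN2 exon 7 is included in transfected HEK293 cells. Compound exposure lasted 30-36 h at 37C, with 4.5 mM final sodium butyrate as control, followed by a ONE-Glo read.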
ELG1 genotox – inducers of genotoxicity in HEK293T ELG1-luciferase cells | Potency, µM (doses to about 46 µM), for inactives: at the highest dose activity change, positive = activation, usual class: activators | HEK293T ELG1-luciferase reporter, luminescence, 16 h | 330,000 tested, 1.3% active; also: % of control where 0% means no effect; nearly all actives have a fitted effect of over 60% in size
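Reporter readout depends on ELG1 protein level, which increases with genetic stress. After 16 hr compound exposure at 37 °C, luciferase activity was quantified using ONE-Glo.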
The depositor's hits bear a star; [ ] = another dose, or the depositor's remark. Sampled rows, rich in hits. Any-hit rate of the full collection: about 9.4%. Calls follow the shape of the dose curve; as a rule, active = well fitted curve in the direction sought with a large enough effect; inconclusive = small, poorly fitted or top-dose-only effect, or another doubt; inactive = no such curve, though single readings can be large; an effect the other way counts as inactive or inconclusive. Potency is read from the fitted curve at half-maximal effect.

`COc1ccc(Cn2ccc3nc(C)c(C(=O)N4CCN(c5ccccc5F)CC4)cc3c2=O)cc1` gave FLuc modulator -8%.
For O=C(NNC(=O)c1cc2ccccc2cc1O)NC1CCCCC1 the results were FLuc modulator -3%, NPC1 promoter act 9%, ELG1 DNA repair 14%, Rab9 promoter act 16% and ELG1 genotox 3%.
`CCCCn1c(O)c(N=Nc2ccccn2)c2ccccc21` gave FLuc modulator inconclusive, NPC1 promoter act -2%, ELG1 DNA repair -17%, Rab9 promoter act 4%, SMN2 splice up -11% and ELG1 genotox -3%.
O=[N+]([O-])c1ccccc1NCCOc1ccccc1 was read as FLuc modulator 9.5µM*, NPC1 promoter act inconclusive, ELG1 DNA repair inconclusive, Rab9 promoter act inconclusive, SMN2 splice up inconclusive and ELG1 genotox inconclusive.
For CCOC(=O)c1sc(N/N=C/c2cc(Br)c(O)c(OC)c2)nc1C the results were FLuc modulator inconclusive, NPC1 promoter act 10%, ELG1 DNA repair inconclusive, Rab9 promoter act 2% and ELG1 genotox 0%.
`CCN(CC)CCCN1C=C2C(=O)C(C)(OC(=O)c3cccs3)C(=O)C=C2C=C1CCCC(=O)OC` (centres undefined) gave SMN2 splice up -10%[9.22 µM].
`CCOc1ccccc1/C=C(\C#N)C1=CCCC1` gave FLuc modulator 0%, NPC1 promoter act 2%, ELG1 DNA repair 8%, Rab9 promoter act -2% and ELG1 genotox -1%.
`Oc1ccccc1-c1nc(/C=C/c2ccccc2Cl)nn1-c1ccccc1` gave FLuc modulator 6µM* and SMN2 splice up 2%.
`CCOc1ccc(-c2cc(C(=O)NCCCN3CCCC3)c3ccccc3n2)cc1` gave FLuc modulator 12µM*, NPC1 promoter act 2%, ELG1 DNA repair inconclusive, Rab9 promoter act 1% and ELG1 genotox 13%.
O=C(c1cc(-c2ccncc2)nc2ccccc12)N1CCN(c2ccc(N3CCOCC3)nn2)CC1 was read as FLuc modulator -1%, NPC1 promoter act -1%, ELG1 DNA repair -24%, Rab9 promoter act 0%, SMN2 splice up 14% and ELG1 genotox -4%.
`CNC(=S)N/N=C/c1c(C)nn(-c2ccc(F)cc2)c1Cl` gave FLuc modulator -3%, NPC1 promoter act -3%, ELG1 DNA repair 30%, Rab9 promoter act -4%, SMN2 splice up 11% and ELG1 genotox 15%.
Screening COc1ccc(-c2nc(CS(=O)(=O)CC(=O)NCCc3cc(OC)ccc3OC)c(C)o2)cc1 returned FLuc modulator -11%, NPC1 promoter act 0%, ELG1 DNA repair inconclusive, Rab9 promoter act -2%, SMN2 splice up -39% and ELG1 genotox -10%.
`Cc1ccc2c(nc3s/c(=C\c4ccc(-c5ccccc5C(=O)O)o4)c(=O)n32)c1C` gave FLuc modulator 5.4µM*, NPC1 promoter act 2%, ELG1 DNA repair 26%, Rab9 promoter act -1% and ELG1 genotox 0%.
`CCOCC(=O)Nc1nc2ccc(OC)cc2s1` gave FLuc modulator 12µM*, NPC1 promoter act 2µM*, ELG1 DNA repair inconclusive, Rab9 promoter act 1.4µM*, SMN2 splice up 11µM* and ELG1 genotox 5.2µM*.
Screening Nc1ccc(C2=Nc3cccc4cccc(c34)N2)cc1 returned FLuc modulator 21µM*, NPC1 promoter act 21%, ELG1 DNA repair -3%, Rab9 promoter act 9% and ELG1 genotox -1%.
Screening O=C(N/N=C1\CCc2ccccc21)c1ccccc1Cl returned FLuc modulator 11µM*, NPC1 promoter act 2.2µM*, ELG1 DNA repair inconclusive, Rab9 promoter act 2.8µM*, SMN2 splice up 10µM* and ELG1 genotox 18µM*.
Screening CN(C)c1ccc(/C=C/c2cccc[n+]2[O-])cc1 returned FLuc modulator 19µM*, NPC1 promoter act inconclusive, ELG1 DNA repair inconclusive, Rab9 promoter act 2.5µM* and ELG1 genotox inconclusive.
O=c1/c(=C/c2cn(-c3ccccc3)nc2-c2ccc(F)cc2)sc2nc3ccccc3n12 was read as FLuc modulator 3%, NPC1 promoter act 2%, ELG1 DNA repair 1%, Rab9 promoter act 1%, SMN2 splice up 0% and ELG1 genotox -2%.
N#C/C(=C\c1cccc(O)c1)C(=O)Nc1ccc2c(c1)OCCO2 was read as FLuc modulator 0.48µM*, NPC1 promoter act 1%, ELG1 DNA repair inconclusive, Rab9 promoter act 7% and ELG1 genotox 16%.
`COc1ccccc1NC(=O)c1cnc(SCC(=O)NCC2CCCO2)n(C)c1=O` (centres undefined) gave FLuc modulator 5.4µM*, NPC1 promoter act -2%, ELG1 DNA repair -13%, Rab9 promoter act -1% and ELG1 genotox 6%.
COc1ccccc1/C=C/c1nc(C#N)c(N2CCN(c3ccccc3)CC2)o1 was read as FLuc modulator -9% and SMN2 splice up 1%.
For O=C(Nc1ccc(Cl)c(NC(=O)c2cccs2)c1)c1ccco1 the results were FLuc modulator inconclusive, NPC1 promoter act -3%, ELG1 DNA repair -13%, Rab9 promoter act 1% and ELG1 genotox -8%.
O=C(CCc1ccc(S(=O)(=O)N2CCOCC2)cc1)OCc1nc2ccccc2s1 was read as FLuc modulator 21µM*, NPC1 promoter act -3%, ELG1 DNA repair inconclusive, Rab9 promoter act 6%, SMN2 splice up -42% and ELG1 genotox inconclusive.
Screening O=C(NCc1ccc2c(c1)OCO2)c1cc(-c2ccccc2Cl)on1 returned FLuc modulator 17µM*, NPC1 promoter act 1%, ELG1 DNA repair 18%, Rab9 promoter act -2%, SMN2 splice up 12% and ELG1 genotox 9%.
`CCN(C(=O)CSc1nc2cc(Cl)ccc2c(=O)n1Cc1ccco1)C1CCS(=O)(=O)C1` (centres undefined) gave FLuc modulator 0%, NPC1 promoter act -2%, ELG1 DNA repair inconclusive, Rab9 promoter act -10%, SMN2 splice up -15% and ELG1 genotox -3%.
For Cc1ccc(C(=O)NC(=S)Nc2cccc(NC(=O)c3ccccc3Cl)c2)cc1[N+](=O)[O-] the results were FLuc modulator -15%, NPC1 promoter act -1%, ELG1 DNA repair 18µM*, Rab9 promoter act -8%, SMN2 splice up -3% and ELG1 genotox -1%.
`O=C(O)c1ccc(N/N=C/c2cccc3nccnc23)cc1` gave FLuc modulator 6.7µM*, NPC1 promoter act inconclusive, ELG1 DNA repair inconclusive, Rab9 promoter act inconclusive and ELG1 genotox 8%.
`CCOc1ccc(NC(=O)n2ncc3c(C)cccc32)cc1` gave FLuc modulator 1.3µM*, NPC1 promoter act 0.45µM*, ELG1 DNA repair inconclusive, Rab9 promoter act 1.4µM* and ELG1 genotox inconclusive.
`CCOC(=O)c1c(NC(=S)N2CCOCC2)sc2c1CCN(C(=O)OCC)C2` gave FLuc modulator -4%, NPC1 promoter act -7%, ELG1 DNA repair 23µM*, Rab9 promoter act -1% and ELG1 genotox 3%.
